ALDH1A1 inh = blocks purified human ALDH1A1 activity; Purified ALDH1A1, NADH fluorescence, propionaldehyde substrate; AID 1030; Potency, µM (titrated, usually from 75.3 µM), usual class: inhibitors; 7.3% of 220,000 active; active = well fitted inhibition curve with a large enough effect, not every such curve was filed as active; inconclusive = small, poorly fitted or top-dose-only effect, or another doubt; inactive = no such curve, though single readings can be large or run the other way
Target sequence (P00352 whole entry, looked up): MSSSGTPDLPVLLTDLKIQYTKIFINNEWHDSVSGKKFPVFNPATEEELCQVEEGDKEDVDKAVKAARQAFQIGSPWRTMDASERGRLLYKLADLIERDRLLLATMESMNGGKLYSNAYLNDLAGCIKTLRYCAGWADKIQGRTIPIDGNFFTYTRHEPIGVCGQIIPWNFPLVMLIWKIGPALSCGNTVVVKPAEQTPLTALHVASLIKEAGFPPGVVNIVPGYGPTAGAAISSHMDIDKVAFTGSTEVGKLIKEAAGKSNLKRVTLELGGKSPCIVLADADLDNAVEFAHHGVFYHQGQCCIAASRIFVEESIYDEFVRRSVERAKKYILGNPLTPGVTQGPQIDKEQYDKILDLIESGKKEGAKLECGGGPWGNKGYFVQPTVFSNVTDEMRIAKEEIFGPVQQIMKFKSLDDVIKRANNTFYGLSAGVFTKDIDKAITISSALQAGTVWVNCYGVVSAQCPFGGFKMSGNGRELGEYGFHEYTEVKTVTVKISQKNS
HTT aggregate = inhibitors of mutant huntingtin aggregate formation in PC12 cells. PC12 HttQ103-GFP aggregates, Acumen cytometry, 40 h. Potency, µM (highest dose often 46.1 µM), usual class: inhibitors. 1.1% of 220,000 active. AID 1688; also: nearly all actives have a fitted effect of over 60% in size
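Aggregates are detected as GFP objects 1–25 µm with signal 6 STDEV over background in lysates of induced PC12 cells. These carry Huntingtin exon 1 with 103 glutamines fused to GFP under an ecdysone promoter; compounds titrated.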
Lamin A splicing = modulators of lamin A splicing. HeLa LMNA splicing GFP/RFP minigene ratio, 48 h. Potency, µM (series often up to 46.1 µM), hits mostly inhibitors. 0.01% of 200,000 active. AID 1487; active = well fitted inhibition curve with a large enough effect in the signal ratio, with a control signal flat, not every such curve was filed as active; inconclusive = small, poorly fitted or top-dose-only effect, or effect the other way, or a change in a side signal; the % refers to the signal ratio
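S3 HeLa cells stably expressing lamin A-EGFP splicing minigene plus DsRed2, 600 cells/well, 48 h compound exposure at 37C. Laser-scanning cytometry; analysed as GFP (500-530 nm)/RFP (575-640 nm) total intensity ratio; 0.5% DMSO vehicle.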
Luc counter = blocks Kinase-Glo luciferase, a counter-screen artifact. 0.28% of 200,000 active. Kinase-Glo luciferase, ATP luminescence, 8 min. AID 1379. Potency, µM (highest dose often 38.3 µM), usual class: inhibitors. Q27757; also: nearly all actives have a fitted effect of over 60% in size
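Compounds were added to a substrate mix at pH 7.2 (50 mM imidazole, 10 uM ATP, within the enzyme's linear range), followed by Kinase-Glo detection reagent; luminescence was measured after 8 minutes at ambient temperature.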
HPGD inh = blocks human HPGD enzyme activity; P15428; purified HPGD, NADH fluorescence kinetic, PGE2 substrate; Potency, µM, hits mostly inhibitors; 4.3% of 150,000 active; active = well fitted inhibition curve with a large enough effect, not every such curve was filed as active; inconclusive = small, poorly fitted or top-dose-only effect, or another doubt; inactive = no such curve, though single readings can be large or run the other way
Target sequence (P15428 whole entry, looked up): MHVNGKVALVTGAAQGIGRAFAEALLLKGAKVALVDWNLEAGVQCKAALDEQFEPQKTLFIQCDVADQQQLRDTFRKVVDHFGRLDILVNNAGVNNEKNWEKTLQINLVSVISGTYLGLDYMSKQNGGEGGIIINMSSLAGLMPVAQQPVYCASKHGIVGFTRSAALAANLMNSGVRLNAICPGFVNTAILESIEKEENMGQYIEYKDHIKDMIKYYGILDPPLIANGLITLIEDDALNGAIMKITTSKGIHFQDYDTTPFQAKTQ
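20 nM HPGD preincubated 15 min at room temperature with compound in 50 mM Tris-HCl pH 8, 0.01% Tween 20. Started with 1 mM NAD+ and 30 uM prostaglandin E2; NADH fluorescence (360/450 nm) read 5 times over 30-s intervals, last minus first.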
HTT cytoprotect = Huntington cell model cytoprotection by ATP luminescence; Potency, µM (highest dose often 56.4 µM), hits mostly activators; PC12 HTT-Q103 induced, cytoprotection, ATP luminescence, 40 h; 0.14% of 230,000 active; also: nearly all actives have a fitted effect of over 45% in size
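Rat PC12, Q103 Htt exon1-GFP fusion, ecdysone promoter; tebufenozide inducer 100 nM final; compound titration; qHTS, 1500 cells/well; ATPlite luminescent read.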
Of the large screens only hits and unclear results are named; the others gave an inactive call. An excerpt weighted towards active compounds, which were near 9% of everything screened. Unless noted, calls follow the shape of the dose curve; as a rule, active = well fitted curve in the direction sought with a large enough effect; inconclusive = small, poorly fitted or top-dose-only effect, or another doubt; inactive = no such curve, though single readings can be large; an effect the other way counts as inactive or inconclusive.

CCc1noc(C)c1C(=O)N1CCCC(C(=O)c2ccc(OC)c(F)c2)C1 (configuration not stated)	ALDH1A1 inh 7.1µM, Lamin A splicing inconclusive (no result: HPGD inh)
CC1CC(C)CN(C(=O)c2ccc3c(c2)N(Cc2ccccc2)CCS3)C1 (configuration not stated)	ALDH1A1 inh inconclusive, HTT aggregate inconclusive, HPGD inh inconclusive, HTT cytoprotect inconclusive
Cc1ccc(-n2cc(CNC(C)c3cnn(C)c3)c(-c3ccc(F)cc3)n2)cc1 (configuration not stated)	none (no result: HPGD inh)
CCCC(=O)Nc1cc(C(F)(F)F)ccc1N1CCOCC1	ALDH1A1 inh 3.2µM (no result: HPGD inh)
COc1ccc(Nc2nc(CC(C)=O)ns2)cc1OC	ALDH1A1 inh inconclusive
O=c1cc(CN2CCN(C/C=C/c3ccccc3)CC2)c2cc(O)ccc2o1	ALDH1A1 inh 32µM, Lamin A splicing inconclusive
CCOC(=O)C1=C(O)/C(=C\c2ccc(CNC(=O)C(=O)Nc3ccccc3)o2)N=C1C	ALDH1A1 inh 11µM, Lamin A splicing inconclusive, HPGD inh 32µM
Cc1ccc(-n2c(N)c(C(N)=O)sc2=S)cc1	ALDH1A1 inh 4.5µM, HPGD inh 7.9µM
O=C(/C=C/c1ccc(F)cc1)NCCC1=CCCCC1	none
CC(=O)N[C@@H](Cc1c[nH]c2ccccc12)C(=O)OCC(=O)Nc1ccc(Cl)c(S(=O)(=O)N(C)C)c1	ALDH1A1 inh inconclusive (no result: HPGD inh)
COc1ccc(Oc2ccc(/C=C/C(=O)c3ccc(O)cc3)cc2[N+](=O)[O-])cc1	ALDH1A1 inh inconclusive, HTT aggregate 13µM, Lamin A splicing inconclusive (no result: HTT cytoprotect)
COC(=O)c1c[nH]n2c(=O)c(Cc3ccc(F)cc3Cl)c(C)nc12	ALDH1A1 inh inconclusive, HTT aggregate 17.8µM, Lamin A splicing inconclusive, HPGD inh inconclusive
Cc1c(C(=O)O)[nH]c2ccc([N+](=O)[O-])cc12	ALDH1A1 inh inconclusive (no result: Lamin A splicing, HPGD inh, HTT cytoprotect)
O=C(c1ccc(-c2ccccc2)cc1)N1CCC(C(=O)N2CCCC2)CC1	HPGD inh 16µM
Nc1nc(SCc2nc3scc(-c4cccs4)c3c(=O)[nH]2)n[nH]1	none
Cc1ccccc1C(=O)/C=C1\NC(=O)CS1	ALDH1A1 inh 25µM, Lamin A splicing inconclusive, HPGD inh 16µM
COc1ccc(C2CC(c3cc(OC)ccc3OC)n3nnnc3N2)cc1 (configuration not stated)	none
CCN(CCCNC(=O)CCCN1C(=O)COc2ccc(C)cc21)c1cccc(C)c1	Lamin A splicing inconclusive
O=C(COC(=O)c1cccs1)NCCC1=CCCCC1	HPGD inh 17.8µM
O=C(NNC(=O)C(c1ccccc1)c1ccccc1)c1ccccn1	HTT aggregate 10µM, Lamin A splicing inconclusive
CC1CCCN(c2ccc(C(=O)NCC3CCCO3)cn2)C1 (configuration not stated)	HPGD inh 11µM
CSc1nc(-c2ccccc2)c(C#N)c(=O)[nH]1	none (no result: ALDH1A1 inh, Lamin A splicing, Luc counter, HPGD inh)
Cc1ccc(NCc2nnc(SCc3ccc(C#N)cc3)n2Cc2ccco2)c(C)c1	none
O=C(NNC(=O)c1ccc(Oc2cc(Cl)cc(Cl)c2)o1)c1ccccc1	none (no result: Lamin A splicing, Luc counter, HPGD inh)
O=C(NC1CCCc2ccccc21)C1CCCN(S(=O)(=O)c2cnc[nH]2)C1 (configuration not stated)	none
Cc1nc2ccccc2c(=O)n1/N=C/c1ccc([N+](=O)[O-])o1	ALDH1A1 inh 18.9µM (no result: Lamin A splicing, Luc counter, HPGD inh)
CC(C)=NNc1nc(-c2ccc(N3C(=O)CCC3=O)cc2)cs1	ALDH1A1 inh 11µM (no result: Lamin A splicing, Luc counter, HPGD inh)
COc1cccc(NC(=S)/C(=C(\[O-])c2cc(C)n(-c3ccccc3F)c2C)[n+]2ccc(N(C)C)cc2)c1	ALDH1A1 inh inconclusive, HTT aggregate 13µM (no result: Lamin A splicing, HPGD inh)
COc1ccc(CC(=O)NCc2nnc(SCC(=O)Nc3ccc(OC)cc3)n2C)cc1	Lamin A splicing inconclusive (no result: HPGD inh)
C#CC(=O)N(c1cccc(OC)c1)C(C(=O)NC1CCCC1)c1cccs1 (configuration not stated)	ALDH1A1 inh 15.8µM, Lamin A splicing inconclusive, HPGD inh inconclusive
Cc1ccc(SCc2cc(=O)[nH]c(/N=C(\N)Nc3ccc(C)c(C)c3)n2)cc1	ALDH1A1 inh 8.91µM
Cc1ccc(-c2nsc(SCC(=O)Nc3ccc4c(c3)OCO4)n2)cc1	none
COC(=O)c1c(NC(=O)CN2CCC3(O)CCCCC3C2c2ccc(OC)cc2OC)sc(C)c1C (configuration not stated)	ALDH1A1 inh 2.5µM, Lamin A splicing inconclusive, HPGD inh 20µM
NC(=O)C[C@@H]1N[C@]2(C(=O)Nc3ccccc32)[C@@H]2C(=O)N(c3cc(C(F)(F)F)ccc3Cl)C(=O)[C@H]12	none
CCN(CC)S(=O)(=O)c1ccc(OC)c(-n2cnnn2)c1	ALDH1A1 inh 7.94µM (no result: HPGD inh)
O=C(CN1CCN(c2ccc(O)cc2)CC1)Nc1ccc2c(c1)OCCO2	ALDH1A1 inh 9.5µM (no result: Lamin A splicing, HPGD inh, HTT cytoprotect)
CC(C)CC(=O)NS(=O)(=O)c1ccc(NC(=O)c2ccco2)cc1	ALDH1A1 inh inconclusive (no result: HPGD inh)
CC(C)c1cc(C(=O)NNC(=S)NCc2ccco2)c(O)c(C(C)C)c1	ALDH1A1 inh 22µM, HTT aggregate inconclusive, Lamin A splicing inconclusive, HPGD inh inconclusive
CCN(CC)S(=O)(=O)c1ccc(OCC(=O)NC2CCS(=O)(=O)C2)c([N+](=O)[O-])c1 (configuration not stated)	ALDH1A1 inh 14µM (no result: HPGD inh)
O=C1c2ccccc2C(=O)N1CCc1nc(-c2ccc(Cl)cc2)no1	ALDH1A1 inh inconclusive
CC1(C)CC(=O)C2=C(C1)OC(N)=C(C#N)C2C1CC=CCC1 (configuration not stated)	ALDH1A1 inh 7.9µM
CCOC(=O)C1CCCN(C(=O)c2cc3c(C)nc4ccccc4c3o2)C1 (configuration not stated)	none
O=c1c2ccccc2nc(N/N=C/c2ccc(O)cc2)n1O	ALDH1A1 inh 10µM, Luc counter 11.2µM, HPGD inh 12.6µM
c1ccc2oc(SCc3cn4ccccc4n3)nc2c1	ALDH1A1 inh 3.2µM
CC(=O)SC(C)CC(=O)NCc1ccccc1 (configuration not stated)	HPGD inh 28µM
Nc1ncnc(Sc2ccccc2)c1[N+](=O)[O-]	Lamin A splicing inconclusive
COc1ccc(CCNC(=O)CCN2C(=O)c3cccc4cccc(c34)C2=O)cc1OC	none (no result: HPGD inh, HTT cytoprotect)
O=C1CCCCCN1CSc1nc2ccccc2s1	ALDH1A1 inh 12.6µM
Cc1ncc([N+](=O)[O-])n1CC(=O)NC(C)(C)C	none
Nn1c(Cc2cccc3ccccc23)nnc1SCc1c(F)cccc1Cl	HPGD inh 22µM
Cc1cccc(-n2ncc3c(N4CCC(C)CC4)ncnc32)c1	ALDH1A1 inh 14µM, HPGD inh 28µM
COc1cc([N+](=O)[O-])ccc1NC(=O)Cn1ccsc1=N	ALDH1A1 inh 8.9µM (no result: Lamin A splicing, Luc counter, HPGD inh)
Cc1nc(SC2CC(=O)N(c3ccccc3)C2=O)n[nH]1 (configuration not stated)	ALDH1A1 inh 0.35µM (no result: Lamin A splicing, HPGD inh)
CCOC(=O)/C(C#N)=C1/C=CN(c2ccccc2)C=N1	ALDH1A1 inh inconclusive
Cc1ccsc1/C=N/N1CCN(C2c3ccccc3-c3ccccc32)CC1	none
O=C(COC(=O)c1cccc([N+](=O)[O-])c1)c1ccc(OCc2ccccc2)cc1	ALDH1A1 inh 14.1µM
Cc1cccc(C)c1NC(=O)NN(C(=O)c1ccccc1)C(C)(C)C	none

High-throughput results as filed in PubChem BioAssay.
